Experimental data reported in PubChem BioAssay (Tox21).
Results filed as inconclusive are left out. The source made the active and inactive calls. Calls follow the shape of the dose curve; as a rule, active = well fitted cell-killing curve with a large enough effect in the repeat runs; inconclusive = weak or mixed curves; inactive = flat fitted curve, though single readings scatter.

experiment: qHTS RealTime-Glo MT Cell Viability Assay in HepG2 cells - 32 hour (AID 1224877); conditions: RealTime-Glo luminescence; series mostly up to 76.8 µM; activity change, negative = cytotoxic: at the top concentration; also: nearly all actives have a fitted effect of over 55% in size
Source text: U.S. Tox21 Program National Center for Advancing Translational Sciences [NCATS] NIH Chemical Genomics Center [NCGC] U.S. Environmental Protection Agency [EPA] National Institutes of Environmental Health Sciences [NIEHS] National Toxicology Program [NTP] U.S. Food and Drug Administration [FDA] Tox21 Assay Overview: Measure of cell viability is critical in the cell-base assay. Analysis of cell viability is necessary for the characterization of cell responses to cytotoxic drugs and environmental stress. A RealTime-Glo MT Cell Viability Assay to monitor cell viability in real time of continues cell culture during 40 hours of compound treatment was used to screen Tox21 10K library compounds in HepG2 cells. The RealTime-Glo MT Cell Viability Assay is a nonlytic, homogeneous, bioluminescent method to measure cell viability in real time using a simple, plate-based method. The assay involves adding NanoLuc luciferase and a cell-permeant prosubstrate to cells in culture. Viable cells reduce the proprietary prosubstrate to generate a substrate for NanoLuc luciferase. This substrate diffuses from cells into the surrounding culture medium, where it is rapidly used by the NanoLuc Enzyme to produce a luminescent signal. The signal correlates with the number of viable cells, making the assay well suited for cytotoxicity studies.
Tox21 Assay Protocol Summary: The mixture of HepG2 cell suspension and reagents were dispensed at 600cells/6 ul/well in 1536-well tissue culture treated black solid bottom plates using a Multidrop dispenser. After the assay plates were incubated at a 37 C/5% CO2 incubator for 5 hours, 23 nL of compounds dissolved in DMSO, positive and negative controls was transferred to the assay plate by a pintool work station. The plates were incubated at 37 C for 40 hours. The luminescence intensity were measured at 0h, 8h, 16h, 24h, 32h and 40h time points using ViewLux plate reader during compound treatment.
% is scaled to controls: 0 for no effect and ±100 for the full control effect.

SMILES | activity change, negative = cytotoxic
CCCCOCCOC(=O)COc1nc(Cl)c(Cl)cc1Cl | 0.532% (inactive)
CCC(C)NC(N)=O (stereo not given) | 0.28% (inactive)
C[C@H](CCC(=O)O)[C@H]1CC[C@H]2[C@@H]3C(=O)C[C@@H]4CC(=O)CC[C@]4(C)[C@H]3CC(=O)[C@]12C | 0.548% [at 35.3 µM] (inactive)
OC[C@H](Cc1cccc(O)c1)[C@H](CO)Cc1cccc(O)c1 | -8.76% (inactive)
C=CC(OCC)OCC | -2.42% (inactive)
Nc1ccc(S(=O)(=O)Nc2ccc(Cl)nn2)cc1 | 0.498% [at 35.3 µM] (inactive)
N[C@@H](CCC(=O)N[C@@H](CS)C(=O)NCC(=O)O)C(=O)O | 2.09% [at 15.8 µM] (inactive)
CNS(=O)(=O)CCc1ccc2[nH]cc(C3CCN(C)CC3)c2c1 | -6.78% [at 35.3 µM] (inactive)
CCNC(=O)C1CC(C)CCC1C(C)C (stereo not given) | 0.319% (inactive)
CCN(C)C(=O)Oc1cccc([C@H](C)N(C)C)c1 | 3.77% [at 35.3 µM] (inactive)
CCCN1C[C@H](CSC)C[C@@H]2c3cccc4[nH]cc(c34)C[C@H]21 | -0.389% [at 35.3 µM] (inactive)
CC1COc2ccccc2N1 (stereo not given) | 3.14% (inactive)
CC(CN)CC(C)(C)CCN (stereo not given) | 3.47% [at 200 µM] (inactive)
C=C(C)C(=O)OCC(C)(C)COC(=O)C(=C)C | 0.987% (inactive)
CC(=O)c1sc(C)nc1C | 3.6% (inactive)
CC[C@H](C)C(=O)O[C@H]1C[C@H](O)C=C2C=C[C@H](C)[C@H](CC[C@@H](O)C[C@@H](O)CC(=O)O)[C@H]21 | -1.69% (inactive)
CC(=O)CCCCn1c(=O)c2c(ncn2C)n(C)c1=O | 0.151% [at 35.3 µM] (inactive)
Nc1ncnc(Nc2ccccc2)n1 | 2.02% [at 35.3 µM] (inactive)
CCC(C)(CCC(C)C)C(=O)O (stereo not given) | 2.37% (inactive)
Nc1ccc([N+](=O)[O-])c(N)c1 | -4.34% (inactive)

SMILES | activity change, negative = cytotoxic
OCCCCC(O)CO (stereo not given) | 1.7% (inactive)
C[C@@H]1O[C@@H](O[C@@H]2[C@@H](O)[C@H](OCCc3ccc(O)c(O)c3)O[C@H](CO[C@@H]3O[C@H](CO)[C@@H](O)[C@H](O)[C@H]3O)[C@H]2OC(=O)/C=C/c2ccc(O)c(O)c2)[C@H](O)[C@H](O)[C@H]1O | -5.08% (inactive)
CC1=CCC(C(C)C)=CC1 | 0.151% (inactive)
C=C(C)C(=O)OCc1ccccc1 | 1.15% (inactive)
N[C@@H](COP(=O)(O)O)C(=O)O | 1.44% [at 15.8 µM] (inactive)
COc1ccc2c(c1OC)C(=O)O[C@@H]2[C@H]1c2c(cc3c(c2OC)OCO3)CCN1C | -5.21% [at 35.3 µM] (inactive)
NS(=O)(=O)c1ccc(NC(=O)CCC(=O)O)cc1 | 1.55% [at 35.3 µM] (inactive)
O=C1CC(c2ccc(Cl)cc2)CC(=O)N1 | -1.35% [at 35.3 µM] (inactive)
CCc1ccc(C=O)cc1 | 1.6% (inactive)
N#Cc1ccc(C(=O)O)cc1 | -0.447% (inactive)
COC(=O)C1CC(=O)C(C(=O)OC)CC1=O (stereo not given) | 12.6% [at 6.97 µM] (inactive)
CC(=O)NCCCCCC(=O)O | 2.98% [at 35.3 µM] (inactive)
CC(CO)c1ccccc1 (stereo not given) | 1.22% (inactive)
COc1ccc(-c2cc(=O)c3c(O)cc(O[C@@H]4O[C@H](CO[C@@H]5O[C@@H](C)[C@H](O)[C@@H](O)[C@H]5O)[C@@H](O)[C@H](O)[C@H]4O)cc3o2)cc1O | 1.48% [at 35.3 µM] (inactive)
CCCCCCCCCCl | 0.687% (inactive)
CC1(C)S[C@@H]2[C@H](N=CN3CCCCCC3)C(=O)N2[C@H]1C(=O)O | 4.2% [at 35.3 µM] (inactive)
O=C(O)c1cc(Cl)cc([N+](=O)[O-])c1Cl | 2.32% (inactive)
O=C(NCC(O)CO)c1c(I)c(C(=O)NCC(O)CO)c(I)c(N(CCO)C(=O)CO)c1I (stereo not given) | -0.366% [at 35.3 µM] (inactive)
CC(C(=O)O)c1ccc2c(c1)CC(=O)c1ccccc1S2 (stereo not given) | 7.77% [at 35.3 µM] (inactive)
Cc1nc2n(c(=O)c1CCN1CCC(c3noc4cc(F)ccc34)CC1)CCC[C@H]2O | 0.664% [at 15.8 µM] (inactive)
